Assay results published in PubChem BioAssay AID651789 (National Center for Advancing Translational Sciences (NCATS), 2012).
Records with an inconclusive call do not appear. Calls of active or inactive are those of the source. The call rests on the fitted dose curve; in most records, active means well fitted inhibition curve with a large enough effect; inconclusive means small, poorly fitted or top-dose-only effect; inactive means no such curve, though single readings can be large or run the other way.

test: Acumen qHTS Assay for Inhibitors of the mTORC1 Signaling Pathway in WT MEF Cells: Hit Validation; details: Acumen imaging; series mostly up to 37.3 µM; further: nearly all actives have a fitted effect of over 60% in size
Summary of the method: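 Read-out is immunofluorescent phospho-rpS6 (Ser235/236) normalised to PI-stained cell number, reported as % active cells using a 7.5 nM rapamycin threshold. Cells: WT or Tsc2-/-, p53-/- MEFs, compound-exposed 24 h at 37C; PI count also tracks viability.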
Potency means the concentration at half of the fitted maximal effect.

Potency, inactive:
Cc1ccc(-n2ncc(C(=O)NCCCN3CCc4ccccc4C3)c2C2CCN(C(=O)OC(C)(C)C)CC2)c(C)c1, CCC(C(=O)N1CCN(c2cccc(C)c2C)CC1)n1nc(C)c2sc3ccccc3c2c1=O (stereo not given), C=C(C)CSc1nc(-c2ccccc2)cc(-c2ccc(OC)cc2)c1C#N, COc1ccc(-c2ccc(CCC(=O)O)n2-c2ccccc2O)cc1, CCOC(=O)c1c(NC(=O)COc2ccc(OC)cc2)sc(C(=O)N(CC)CC)c1C, CCn1c(CN2CCC(C)CC2)nc2cc(NC(=O)c3ccccc3[N+](=O)[O-])ccc21, NC(N)=NC(=O)c1nc(Cl)c(N)nc1N, Cc1cc(C)c(-c2n[nH]c3c2C(c2ccccc2F)N(Cc2ccco2)C3=O)c(O)c1 (stereo not given), O=S(=O)(NCC(c1ccco1)S(=O)(=O)c1cccs1)c1ccc(Cl)cc1 (stereo not given), COc1ccc(C)cc1NC(=O)CCNS(=O)(=O)c1cccc2nonc12, CCc1ccccc1NC(=O)CSCc1cnn(-c2ccccc2)c1-n1cccc1, COc1cc(NC(=O)c2cccc3c2C(=O)N(C2CCCCC2)C3)cc(OC)c1OC, CCCCN(C)C(=O)CSc1c2c(nc3ccc(Cl)cc13)CCCC2, COc1ccc(N2CCN(C(=O)C(C)n3nc(C)c4sc5ccccc5c4c3=O)CC2)cc1 (stereo not given), CCOC(=O)c1c(NC(=O)c2ccc(S(=O)(=O)N(C)C)cc2)sc2c1CCN(C)C2, CCC1CN(C(=O)NCc2ccc(F)cc2)c2cc(C)ccc2O1 (stereo not given), CC(C)CCNC(=O)Nc1ccc2c(c1)N(C)C(=O)c1ccccc1S2, COC(=O)c1cc2sc(C)cc2n1Cc1ccccc1, CCn1c(CC2C(=O)N(C)c3ccc(Br)cc32)nc2ccccc2c1=O (stereo not given), NS(=O)(=O)c1cc(C(=O)O)c(NCc2ccco2)cc1Cl, COc1ccc(CCNC(=O)CCCn2nc(C)c3sc4ccccc4c3c2=O)cc1OC, Cc1ccccc1Oc1nc2ccccn2c(=O)c1/C=C(\C#N)c1nc2ccccc2[nH]1, COc1ccccc1-c1noc(CSc2nc3ccc(C)cc3[nH]2)n1, COc1ccc(C)cc1NC(=O)CSc1ccc(-c2ccccn2)nn1, O=C(CSc1nc2c([nH]c3ccccc32)c(=O)n1-c1ccc(F)cc1)NC1CCCCC1, Cc1cccn2c(Nc3ccccc3)c(-c3cccs3)nc12, CCc1ccc(OCC(=O)Nc2ccc3oc(-c4ccc(OC)cc4)nc3c2)cc1, Cn1nc(-c2ccc(OCC(=O)Nc3ccccc3)cc2)c2ccccc2c1=O

Potency, active:
CCCOCc1cc(CN2CCN(c3ccccc3OC)CC2)c(O)c2ncccc12 1470 nM, CCS(=O)(=O)c1ncc(Cl)c(C(=O)N2CCN(c3cccc(Cl)c3)CC2)n1 2610 nM, CCOc1ccc(S(=O)(=O)N(C(=O)c2ccncc2)c2ccc3oc(C)c(C(=O)OC)c3c2)cc1 14700 nM, CCNC(=O)c1c(NC(=O)c2nc(S(=O)(=O)CC)ncc2Cl)sc2c1CCCC2 585 nM, COc1ccc(N(Cc2ccccc2)C(=O)c2nc(S(C)(=O)=O)ncc2Cl)cc1 2070 nM, Cc1cccc(NC(=O)c2nc(S(C)(=O)=O)ncc2Cl)c1 1650 nM, CCS(=O)(=O)c1ncc(Cl)c(C(=O)N(Cc2ccccc2)Cc2ccco2)n1 3290 nM, CCS(=O)(=O)c1ncc(Cl)c(C(=O)NCc2ccccc2)n1 3290 nM, C=CCNC1=C2C[C@@H](C)C[C@H](OC)[C@H](O)[C@@H](C)/C=C(\C)[C@H](OC(N)=O)[C@@H](OC)/C=C\C=C(/C)C(=O)NC(=CC1=O)C2=O 515 nM, O=C(CCOc1ccccc1)N(Cc1cccnc1)c1nc2c(F)cccc2s1 13100 nM, CCS(=O)(=O)c1ncc(Cl)c(C(=O)N2CCN(c3ccc(OC)cc3)CC2)n1 10400 nM, CCN1CCN(C(=O)Cn2ncc3c4ccccc4n(Cc4c(C)cc(C)cc4C)c3c2=O)CC1 5210 nM
